Assay results from publication PMC4336329 (PLoS ONE, 2015).
About 14,000 (4.5%) of roughly 310,000 compounds showed an effect of 50% or more. Effects have a minus sign here. Shown is part of a subset that was picked to be rich in strong results.

What follows are molecules tested against human ether-à-go-go-related gene (hERG) potassium channel (human, UniProt Q12809) (assay: primary screen, population patch clamp on CHO cells stably expressing hERG; higher = less effect of the substance).
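Further: peak tail current of the secondary pulse compared with the same well before compound.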

Sequence of human ether-à-go-go-related gene (hERG) potassium channel (Q12809 whole entry, looked up): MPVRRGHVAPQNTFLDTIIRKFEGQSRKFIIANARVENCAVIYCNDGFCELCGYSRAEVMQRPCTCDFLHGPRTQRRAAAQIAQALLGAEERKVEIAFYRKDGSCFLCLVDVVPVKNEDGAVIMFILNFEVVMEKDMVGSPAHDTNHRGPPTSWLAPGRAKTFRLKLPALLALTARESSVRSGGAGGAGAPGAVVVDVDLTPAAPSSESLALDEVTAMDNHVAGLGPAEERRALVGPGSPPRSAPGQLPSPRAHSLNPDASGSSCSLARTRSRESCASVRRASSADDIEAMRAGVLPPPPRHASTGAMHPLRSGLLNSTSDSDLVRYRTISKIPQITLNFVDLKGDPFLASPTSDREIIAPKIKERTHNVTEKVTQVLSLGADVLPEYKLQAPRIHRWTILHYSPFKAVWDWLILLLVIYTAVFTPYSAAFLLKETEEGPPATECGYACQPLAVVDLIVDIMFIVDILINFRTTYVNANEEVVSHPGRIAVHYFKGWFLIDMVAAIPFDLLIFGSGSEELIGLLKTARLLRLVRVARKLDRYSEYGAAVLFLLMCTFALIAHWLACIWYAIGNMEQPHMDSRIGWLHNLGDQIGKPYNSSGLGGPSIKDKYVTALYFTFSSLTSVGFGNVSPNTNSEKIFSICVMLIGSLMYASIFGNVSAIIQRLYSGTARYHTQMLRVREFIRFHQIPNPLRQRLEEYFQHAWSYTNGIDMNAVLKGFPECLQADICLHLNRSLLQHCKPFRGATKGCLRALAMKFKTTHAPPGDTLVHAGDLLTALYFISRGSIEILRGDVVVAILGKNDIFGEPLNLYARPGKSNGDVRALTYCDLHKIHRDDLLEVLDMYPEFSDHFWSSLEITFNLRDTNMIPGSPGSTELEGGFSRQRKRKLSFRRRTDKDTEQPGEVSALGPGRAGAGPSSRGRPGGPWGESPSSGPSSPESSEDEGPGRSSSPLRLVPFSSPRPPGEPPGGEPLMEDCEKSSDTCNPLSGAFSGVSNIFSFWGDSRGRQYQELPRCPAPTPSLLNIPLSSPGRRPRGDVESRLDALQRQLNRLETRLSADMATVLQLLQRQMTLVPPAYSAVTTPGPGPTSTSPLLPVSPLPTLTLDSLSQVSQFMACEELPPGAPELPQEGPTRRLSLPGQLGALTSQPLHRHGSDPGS

SMILES	hERG current change (%, negative = inhibition) at 10uM
CCOCc1nnc(NC(=O)C2CC(=O)N(CCc3ccc(F)cc3)C2)s1 (stereo not drawn)	5.97%
CCCC(c1nnnn1Cc1ccc(OC)cc1)N1CCN(C(=O)c2ccco2)CC1 (stereo not drawn)	-51.3%
Cc1cc(C)cc(OCC(=O)NC(C)c2ccccc2)c1 (stereo not drawn)	15.2%
O=C(c1ccco1)N1CCN(c2ccc([N+](=O)[O-])cc2Cl)CC1	-71.4%
O=C(c1ccc2ccccc2c1)N1CCN(c2ccc([N+](=O)[O-])c(N3CCOCC3)c2)CC1	-18.8%
O=C(O)C(=O)O.O=C(c1cccs1)N1CCN(Cc2cccc([N+](=O)[O-])c2)CC1	-33.1%
Cc1ccsc1CNn1cnnc1SCc1ccc(Cl)cc1	13%
COCCn1nnnc1C(c1cccs1)N1CCN(c2nc3ccccc3s2)CC1 (stereo not drawn)	-25.3%
CCCC(O)(CCC)C(=O)NNc1ccccc1	12.4%
Cc1cc(=O)oc2ccc(OCC(=O)O)cc12	16.1%
COc1ccc(Br)c(C(=O)Nc2ccc(F)cc2)c1	-0.956%
CCc1cc(=O)oc2c(CN3CCN(C)CC3)c(O)ccc12	8.25%
Cc1c(C(=O)NCc2ccccn2)sc2nc(-c3ccc(F)cc3)cn12	-10.2%
Cc1nc2scc(C)n2c(=O)c1S(=O)(=O)N1CCN(c2ccccc2)CC1	-26.3%
CCCCn1c(CN2CCN(CCO)CC2)nc2ccccc21	-66%
N/C(Cc1ccc([N+](=O)[O-])cc1)=N\OC(=O)CC1CCCCC1	-68.5%
COc1ccc(C)cc1NC(=O)CNc1ccccc1CN(C)C1CCCCC1	-19.6%
O=c1c2ccccc2nc(N2CCCC2)n1-c1ccccc1	10.7%
COc1cccc(C(=O)NNC(=O)c2ccccc2-n2cccc2)c1	34.4%
CC(=O)NCCC(=O)Nc1cc(S(=O)(=O)N2CCOCC2)ccc1Oc1ccc(F)cc1	-30.5%
COc1ccc(S(=O)(=O)N2CCN(C(=O)c3ccc(C)o3)CC2)cc1	-5.16%

SMILES	hERG current change (%, negative = inhibition) at 10uM
O=C1C2CC=CCC2C(=O)N1c1n[nH]c(Cc2ccccc2)n1 (stereo not drawn)	2.31%
O=S(=O)(c1ccc(F)cc1)N1CCN(c2nc(-c3cccnc3)nc3ccccc23)CC1	-72%
CCOc1nc2ccccc2cc1C=O	-5.31%
CN1C2CCC1CC(OC(c1ccccc1)c1ccccc1N)C2 (stereo not drawn)	-68.5%
Cc1cc(-c2nn(-c3ccccc3F)cc2CN2CCCC(CO)C2)c(C)s1 (stereo not drawn)	-7.33%
Cc1cc(C#N)c(C)n1-c1cc(S(=O)(=O)N2CCOCC2)ccc1N1CCCC1	-14.3%
Cc1cc(C)c2c(CN3CCN(Cc4ccccc4)CC3)cc(=O)oc2c1C.Cl	-40.8%
Cc1ccc(S(=O)(=O)NNC(=O)C2CCCCC2)cc1	9.57%
COc1ccc(CN(C(=O)c2cnccn2)C(C(=O)Nc2ccc(F)cc2)c2ccccc2)cc1 (stereo not drawn)	-68.2%
Cn1cccc1-c1cc(C(=O)N/N=C/c2cccc(O)c2)[nH]n1	-7.31%
CCOC(=O)C1CCCN(C(=O)COc2ccc(N(C)S(=O)(=O)c3ccc(C)cc3)cc2)C1 (stereo not drawn)	-56.8%
CCS(=O)(=O)Nc1cccc(C2=NN(S(C)(=O)=O)C(c3ccccc3)C2)c1 (stereo not drawn)	-14.6%
O=C(CN1CCN(S(=O)(=O)c2ccc(F)c(Cl)c2)CC1)N1CCc2ccccc21	-34.7%
Cc1ccc2nc(C)cc(N/N=C/c3ccccc3O)c2c1	2.38%
CCCn1c(CCC(=O)O)nc2cc(S(=O)(=O)N3CCCC3)ccc21	12.1%
C#CCOCCOCCOCCNc1nc(N2CCN(C(=O)CCCCCCCCCCNC(=O)Cn3cc(CCCCCN)nn3)CC2)nc(N2CCN(C(=O)CCCCCCCCCCNC(=O)[C@@H](CCC(=O)O)n3cc(CCCCCN)nn3)CC2)n1	-5.58%
Cc1c(Cl)cccc1Nc1nc(N)nc(CN2CCCCCC2)n1	-74.6%
Cc1ccc(-c2nc(CS(=O)(=O)CC(=O)N3CCc4ccccc4C3)c(C)o2)cc1	-16%
Cc1cc(C)n2nc(C)c(-c3ccc(Cl)cc3)c2n1	27.1%
Cc1cc(NC(=O)Cn2c(=O)n(CCCCC(=O)NC3CCN(Cc4ccccc4)CC3)c(=O)c3ccccc32)n[nH]1	26.5%
CC1(OC(=O)C2CCCC2)C(=O)C=C2C=C(c3ccsc3)N(Cc3ccco3)C=C2C1=O (stereo not drawn)	-23.2%
